# High-throughput results from PubChem.
# The list is not random: actives were taken first. Their share in the collection is about 19%.
# TDP1 cell CPT: growth inhibition of DT40 Tdp1-/-;hTDP1 cells with camptothecin (screen for TDP1 inhibitors) | chicken DT40 Tdp1-/-;hTDP1 cells + 20 nM CPT, ATP luminescence, 48 h | Potency, µM (highest dose often 46.2 µM), most hits filed as inhibitors | 12% of 420,000 active; note: nearly all actives have a fitted effect of over 55% in size
#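 Cell growth measured by CellTiter-Glo luminescence after a minimum 48 h, 37 C compound exposure with 20 nM CPT in Tdp1-knockout DT40 cells stably expressing hTDP1, seeded 400/well; qHTS titration format.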
# HT1080 IDH1KD tx: kills HT-1080 cells with IDH1 knockdown; HT-1080 IDH1 knockdown viability, ATP luminescence, 48 h; Potency, µM (series often up to 46.1 µM), actives largely listed as cytotoxic; 2% of 360,000 active; AID 686971
#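 After a 2 h attachment period, IDH1KD HT-1080 cells took pin-transferred compound for 48 h at 37 °C; ATP-based luminescence after 10 min room-temperature reagent incubation reported viability.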
# KB-3-1 cytotox: KB-3-1 parental cell cytotoxicity | KB-3-1 viability, CellTiter-Glo ATP luminescence, 72 h | Potency, µM (top dose mostly 46.1 µM), most hits filed as cytotoxic | 1.4% of 400,000 active | AID 1347075; note: nearly all actives have a fitted effect of over 60% in size
#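 Luminescent ATP read-out (CellTiter-Glo) measures survival of drug-naive KB-3-1 cells after 72 h compound exposure at 37 °C. Titration series was screened from lowest to highest concentration, with DMSO vehicle plates as background controls.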
# KB-V1 MDR tox: kills drug-selected multidrug resistant KB-V1 cells | KB-V1 MDR cells viability, CellTiter-Glo, 72 h | Potency, µM (titrated, usually from 46.1 µM), actives largely listed as cytotoxic | 3.4% of 400,000 active | AID 1347076; note: nearly all actives have a fitted effect of over 60% in size
#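 Following 72 h at 37 degrees C with compound, KB-V1 cell viability was read by CellTiter-Glo luminescence, medium being phenol-red-free DMEM plus 10% FBS; concentration-response parameters came from normalized, curve-fitted qHTS data.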
# TDP1 cell noCPT: qHTS for Inhibitors of human tyrosyl-DNA phosphodiesterase 1 (TDP1): qHTS in cells in absence of CPT; DT40 Tdp1-/- hTDP1 cells, no CPT, ATP luminescence, 48 h; Potency, µM (top dose mostly 46.2 µM), usual class: inhibitors; 15% of 420,000 active; AID 686978, 2013; note: nearly all actives have a fitted effect of over 55% in size
#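 Seeded 400 DT40-hTDP1 cells/well (vehicle DMSO, no 20 nM CPT); pinned compounds; ≥48 hr at 37 °C; CellTiter-Glo luminescence as viability measure.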
# HT1080-NT tox: kills 2HG-producing HT-1080-NT fibrosarcoma cells; HT-1080-NT fibrosarcoma viability, CellTiter-Glo ATP luminescence, 48 h; Potency, µM (highest dose often 46.1 µM), actives largely listed as cytotoxic; 1.6% of 360,000 active; AID 686970;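 note: NT is the 2HG producing partner of a matched IDH1 knockdown line; nearly all actives have a fitted effect of over 55% in size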
#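 Luminescent CellTiter-Glo readout after 48 hours of compound exposure at 37 degrees C defined viability of HT-1080-NT cells. Activity was normalized to DMSO wells and cell-free media wells; concentration-response curves were fitted and assigned curve classes.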
# Numbers stand for hits; – = inactive; ? = inconclusive; · = no result shown; ! = not active in a repeat; [ ] = remark or other dose. Calls come from the whole dose curve; as a rule, active = well fitted curve in the direction sought with a large enough effect; inconclusive = small, poorly fitted or top-dose-only effect, or another doubt; inactive = no such curve, though single readings can be large; an effect the other way counts as inactive or inconclusive.
SMILES,TDP1 cell CPT,HT1080 IDH1KD tx,KB-3-1 cytotox,KB-V1 MDR tox,TDP1 cell noCPT,HT1080-NT tox
CC1=C(C(=O)N(C)C)CC(CC(=O)NCc2cccs2)C(=O)N1Cc1ccc(C(C)(C)C)cc1 (centres undefined),?,–,–,–,?,–
O=C1C(=Cc2cccc(O)c2O)SC(=S)N1CCCN1CCOCC1,13µM,–,–,–,15µM,–
CC1CCCCN1CCCNC(=O)Cn1ncc2c3ccccc3n(Cc3ccccc3F)c2c1=O (centres undefined),?,·,–,–,18µM,·
COC(=O)NC(=S)Nc1ccc(Oc2ccc(Cl)cc2Cl)c(Cl)c1,9.2µM,21µM,15µM,?,4.6µM,16µM
Cn1nnnc1SCC(=O)N1c2ccccc2Sc2ccc(Cl)cc21,?,–,–,–,21µM,–
Cc1ccc2nc(C3CCCCC3)c(CC(C)(C)C)n2c1,?,?,–,–,16µM,16µM
O=C(Nc1cccc(-c2cccc(F)c2)c1)C1CCN(Cc2ccco2)CC1,?,?,–,–,?,?
CNC(=S)N/N=C/c1c(C)nn(-c2cccc(Cl)c2)c1Cl,–,?,–,–,–,–
N#Cc1ccc2sn(-c3ccccc3)c(=O)c2c1,3.7µM,–,–,?,4.6µM,–
Cc1cc(NC(=O)c2ccc(N(C)S(=O)(=O)c3ccccc3)cc2)no1,–,–,–,–,?,–
Cc1c(O)ccc(NC(=O)/C=C/c2ccccc2)c1C,18µM,–,–,–,15µM,–
O=c1c(=Nc2ccccc2O)c(=O)c2ccccc12,7.3µM,?,–,–,12µM,–
COc1ccc(N2CCN(C(=O)c3cc4c(s3)CCCCC4)CC2)cc1,20.6µM,–,–,–,?,–[9.24 µM]
Cc1ccc(OC(=O)c2ccc(S(=O)(=O)N(C)C)cc2)c(-n2nc3ccccc3n2)c1,–,–,–,–,–,–[9.24 µM]
Cc1ccc(C(=O)NNC(=O)CCN2C(=O)C3CCCCC3C2=O)cc1 (centres undefined),–,–,–,–,–,–
CNC(=O)C1CCC(Cn2c(=O)c3sccc3n(CC(=O)Nc3cc(F)ccc3F)c2=O)CC1 (centres undefined),?,·,–,–,?,·
O=C1C=C(c2ccccc2)C[C@H](c2cccs2)[C@H]1n1nnc([N+](=O)[O-])n1,6.5µM,9.2µM,–,16µM,5.8µM,15µM
CCc1cccc(NC(=O)CN(C)S(=O)(=O)c2ccc3c(c2)n(C)c(=O)c(=O)n3C)c1,–,·,–,–,–,·
Cc1ccc(NC(=O)CN2CCN(CCN=CC3=C(O)CC(c4ccc(C)cc4)CC3=O)CC2)cc1 (centres undefined),–,–,–,–,–,–
COc1ccc(Cc2nc3ccccc3n2CC(=O)N/N=C/c2ccc(C)cc2O)cc1OC,2.1µM,–,–,–,0.65µM,–
COC(=O)CCC(=O)c1oc2ccc(Br)cc2c1N,?,–,–,–,26µM,–
CSCCOC(=O)c1[nH]c2c(c1C)C(=O)CC(c1ccco1)C2 (centres undefined),0.731µM,2.31µM,1.16µM,?,0.82µM,?
COCCn1c(C)cc(C(=O)COC(=O)/C=C/c2c(C)nn(C3CCS(=O)(=O)C3)c2Cl)c1C (centres undefined),?,–,–,?,?,–
Cc1ccccc1NC(=O)c1c(C)oc2ccc(O)c(CN3CCN(C)CC3)c12,16µM,·,–,–,?,·
Cc1cc(N=Cc2c(O)n(-c3cccc(Cl)c3)c(=O)c3ccccc23)no1,11.6µM,–,–,–,20.6µM,–
SMILES,TDP1 cell CPT,HT1080 IDH1KD tx,KB-3-1 cytotox,KB-V1 MDR tox,TDP1 cell noCPT,HT1080-NT tox
O=C1CCc2cc(S(=O)(=O)Nc3cccc(B(O)O)c3)ccc2N1,·,·,–,–,·,·
COc1ccc(S(=O)(=O)N2CCOC2CNC(=O)C(=O)NCc2ccc3c(c2)OCO3)cc1C (centres undefined),?,–,–,–,?,–
CCCCc1ccc(S(=O)(=O)NCCc2ccncc2)cc1,23µM,–,–,–,12µM,–
CC1CCCCN1C(=O)CSc1nnc(-c2ccccc2O)o1 (centres undefined),?,–,13µM,?,?,–
COc1cccc(S(=O)(=O)N(C)C[C@@H]2Oc3cc(Br)ccc3S(=O)(=O)N([C@@H](C)CO)C[C@@H]2C)c1,?,–,–,?,26µM,–
CN(C)CCN(Cc1ccccc1)C(=O)C1CCN(c2ncnc3c2nc2n3CCCCC2)CC1,–,–,–,–,–,–
COc1ccc(C(CC(=O)Nc2ccc(C(C)=O)cc2)N2Cc3ccccc3C2=O)cc1 (centres undefined),–,·,·,·,–,·
CC1Cn2c(C(=O)NCc3ccccc3Cl)cc3cccc(c32)S1 (centres undefined),?,·,–,–,?,·
CN(C)c1ccc(/C=C/c2nc3ccccc3s2)cc1,16µM,?,16µM!,13µM!,0.1µM,?
Nc1ccccc1-c1nnc(SCC(=O)Nc2ccccc2OC(F)F)[nH]c1=O,–,–,·,·,–,–
CCCCCCCCNC(=O)/C(C#N)=C/c1ccccc1[N+](=O)[O-],?,–,?,16µM,?,–
Cc1ccc(S(=O)(=O)NNC(=O)c2cnn(-c3ccccc3)c2-n2cccc2)cc1,1.6µM,–,–,–,1.5µM,–
C=C1Cc2c(Cl)cc3[nH]c4c5c3c2[C@@]2(O)[C@@H]1C[C@@H]2C(C)(C)O[C@H]5[C@@H]1CC[C@@]2(O)[C@@]35O[C@@H]3[C@@H](O)[C@@H](C(=O)O)O[C@H]5CC[C@]2(C)[C@@]41C,5.8µM,·,·,·,4.1µM,·
CCOc1ccccc1C(=O)Nc1cccc(-c2ccc3nncn3n2)c1,23µM,–,–,?,23µM,–
O=C(NCc1cccnc1)c1nc(-c2ccc(C(F)(F)F)cc2)no1,15µM,–,–,–,13µM,–
Cc1cc(C(=O)NCC2CCC3(CCN(Cc4cccc(F)c4F)CC3)O2)n(C)n1 (centres undefined),21µM,·,·,·,12µM,·
Cc1sc2ncnc(NCCCO)c2c1C,–,–,–,–,?,–
COc1cc(SC)ccc1C(=O)N(Cc1ccccc1)c1ccccn1,–,–,–,–,?,–
CC(Oc1ccccc1)c1nnc(SCC(=O)NC2CC2)n1C (centres undefined),–,–,–,–,–,–
O=S1(=O)CC(N2CCSCC2)CN1Cc1cn(Cc2ccc(Cl)cc2)nn1 (centres undefined),–,–,–,?,–,–
CCC(CC)C(=O)Nc1ccc2nc(SCC(=O)N3c4ccccc4CC3C)sc2c1 (centres undefined),12µM,·,?,–,16µM,·
